The campaign covered roughly 5,500 compounds. About 2,000 (36%) were called active. Another 18% or so got no clear call; they are omitted. No stated cut-off is given here; in the data, active means normalized growth mostly below about 0.91 (no sharp cut-off); inconclusive means no clear call, values can overlap the other calls; inactive means mostly above about 0.92. This is one part of the list.
Assay: chemical genetic growth profiling, strain panel (AID 1159580);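 further: tested at 20 µM; growth read once vehicle control cultures reached saturation at 30 °C; 1 = growth at the plate median or of vehicle wells; lower values mean less growth of the strain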
Settings: growth OD

Measured: normalized growth

C=CCc1ccc2c(c1)OCO2
inactive: S. cerevisiae deletion strains, locus YJR043C, strain POL32, hits give low values 1.02 | S. cerevisiae deletion strains, locus YJR066W, strain TOR1, hits give low values 0.928 | S. cerevisiae deletion strains, locus YJR075W, strain HOC1, hits give low values 1.03 | S. cerevisiae deletion strains, locus YKL009W, strain mrt4, hits give low values 0.979 | S. cerevisiae deletion strains, locus YKL068W, hits give low values 0.987 | S. cerevisiae deletion strains, locus YKL085W, strain MDH1 (second series), hits give low values 1.01 | S. cerevisiae deletion strains, locus YKL085W, strain MDH1, hits give low values 1.01 | S. cerevisiae deletion strains, locus YKL160W, strain elf1, hits give low values 0.994 | S. cerevisiae deletion strains, locus YKL190W, strain CNB1, hits give low values 1.01 | S. cerevisiae deletion strains, locus YKR001C, strain vps1, hits give low values 0.965 | S. cerevisiae deletion strains, locus YKR026C, strain gcn3, hits give low values 1.03 | S. cerevisiae deletion strains, locus YKR091W, strain srl3, hits give low values 1.02 | S. cerevisiae deletion strains, locus YLL001W, strain dnm1, hits give low values 1.05 | S. cerevisiae deletion strains, locus YLL026W, hits give low values 1.01 | S. cerevisiae deletion strains, locus YLL041C, strain sdh2, hits give low values 1.02 | S. cerevisiae deletion strains, locus YLR027C, strain aat2, hits give low values 1 | S. cerevisiae deletion strains, locus YLR039C, strain RIC1, hits give low values 0.891 | S. cerevisiae deletion strains, locus YLR058C, strain SHM2, hits give low values 1.01 | S. cerevisiae deletion strains, locus YLR102C, strain apc9, hits give low values 0.993 | S. cerevisiae deletion strains, locus YLR113W, strain HOG1, hits give low values 1.03 | S. cerevisiae deletion strains, locus YLR221C, strain rsa3, hits give low values 1.06 | S. cerevisiae deletion strains, locus YLR258W, strain gsy2, hits give low values 1.02 | S. cerevisiae deletion strains, locus YLR262C, strain YPT6 (second series), hits give low values 1.03 | S. cerevisiae deletion strains, locus YLR262C, strain YPT6, hits give low values 0.909 | S. cerevisiae deletion strains, locus YLR268W, strain sec22, hits give low values 0.987 | S. cerevisiae deletion strains, locus YLR320W, strain mms22, hits give low values 1.04 | S. cerevisiae deletion strains, locus YLR330W, strain CHS5, hits give low values 1 | S. cerevisiae deletion strains, locus YLR342W, strain FKS1 (second series), hits give low values 1.01 | S. cerevisiae deletion strains, locus YLR342W, strain FKS1, hits give low values 1.02 | S. cerevisiae deletion strains, locus YLR357W, strain rsc2, hits give low values 1.13 | S. cerevisiae deletion strains, locus YLR370C, strain arc18, hits give low values 1.04 | S. cerevisiae deletion strains, locus YLR371W, strain rom2, hits give low values 0.984 | S. cerevisiae deletion strains, locus YLR384C, strain iki3, hits give low values 1.03 | S. cerevisiae deletion strains, locus YLR418C, strain cdc73, hits give low values 1.01 | S. cerevisiae deletion strains, locus YML016C, strain PPZ1, hits give low values 1.01 | S. cerevisiae deletion strains, locus YML032C, strain rad52, hits give low values 0.996 | S. cerevisiae deletion strains, locus YML120C, strain ndi1, hits give low values 1.05 | S. cerevisiae deletion strains, locus YML124C, strain tub3, hits give low values 0.995 | S. cerevisiae deletion strains, locus YMR058W, strain fet3, hits give low values 1.04 | S. cerevisiae deletion strains, locus YMR078C, strain ctf18, hits give low values 0.985 | S. cerevisiae deletion strains, locus YMR125W, strain sto1, hits give low values 1.08 | S. cerevisiae deletion strains, locus YMR129W, hits give low values 1.03 | S. cerevisiae deletion strains, locus YMR205C, strain PFK2, hits give low values 1 | S. cerevisiae deletion strains, locus YMR223W, strain ubp8, hits give low values 1 | S. cerevisiae deletion strains, locus YMR231W, strain pep5, hits give low values 1.02 | S. cerevisiae deletion strains, locus YMR263W, strain SAP30, hits give low values 1 | S. cerevisiae deletion strains, locus YMR307W, strain GAS1, hits give low values 0.995 | S. cerevisiae deletion strains, locus YNL067W, strain RPL9B, hits give low values 0.998 | S. cerevisiae deletion strains, locus YNL071W, strain lat1, hits give low values 1.03 | S. cerevisiae deletion strains, locus YNL183C, strain NPR1, hits give low values 0.97 | S. cerevisiae deletion strains, locus YNL209W, strain ssb2, hits give low values 1.02 | S. cerevisiae deletion strains, locus YNL233W, strain BNI4, hits give low values 1 | S. cerevisiae deletion strains, locus YNL248C, strain rpa49, hits give low values 1.04 | S. cerevisiae deletion strains, locus YNL250W, strain rad50, hits give low values 1.01 | S. cerevisiae deletion strains, locus YNL271C, strain bni1, hits give low values 0.978 | S. cerevisiae deletion strains, locus YNL298W, strain CLA4, hits give low values 0.995 | S. cerevisiae deletion strains, locus YNL307C, strain MCK1, hits give low values 0.989 | S. cerevisiae deletion strains, locus YNL322C, strain KRE1 (second series), hits give low values 1.02 | S. cerevisiae deletion strains, locus YNR049C, strain mso1, hits give low values 1.02 | S. cerevisiae deletion strains, locus YNR052C, strain pop2, hits give low values 0.997 | S. cerevisiae deletion strains, locus YOL012C, strain htz1 0.985 | S. cerevisiae deletion strains, locus YOL147C, strain pex11, hits give low values 0.987 | S. cerevisiae deletion strains, locus YOR001W, strain rrp6, hits give low values 1 | S. cerevisiae deletion strains, locus YOR061W, strain CKA2, hits give low values 1.01 | S. cerevisiae deletion strains, locus YOR069W, strain VPS5, hits give low values 1.01 | S. cerevisiae deletion strains, locus YOR070C, strain gyp1, hits give low values 1.01 | S. cerevisiae deletion strains, locus YOR080W, strain dia2, hits give low values 1.03 | S. cerevisiae deletion strains, locus YOR083W, strain WHI5, hits give low values 1 | S. cerevisiae deletion strains, locus YOR106W, strain vam3, hits give low values 1.04 | S. cerevisiae deletion strains, locus YOR136W, strain idh2, hits give low values 0.987 | S. cerevisiae deletion strains, locus YOR144C, strain elg1, hits give low values 0.988 | S. cerevisiae deletion strains, locus YOR184W, strain ser1, hits give low values 0.99 | S. cerevisiae deletion strains, locus YOR231W, strain MKK1, hits give low values 0.99 | S. cerevisiae deletion strains, locus YOR265W, strain rbl2, hits give low values 1.01 | S. cerevisiae deletion strains, locus YOR270C, strain vph1, hits give low values 1.07 | S. cerevisiae deletion strains, locus YOR290C, strain snf2, hits give low values 1.07 | S. cerevisiae deletion strains, locus YOR316C, strain cot1, hits give low values 0.99 | S. cerevisiae deletion strains, locus YPL051W, strain arl3, hits give low values 1 | S. cerevisiae deletion strains, locus YPL078C, strain atp4, hits give low values 1.01 | S. cerevisiae deletion strains, locus YPL106C, strain sse1, hits give low values 1.03 | S. cerevisiae deletion strains, locus YPL240C, strain hsp82, hits give low values 1.02 | S. cerevisiae deletion strains, locus YPL256C, strain CLN2, hits give low values 0.966 | S. cerevisiae deletion strains, locus YPR119W, strain clb2, hits give low values 0.982 | S. cerevisiae deletion strains, locus YPR141C, strain kar3, hits give low values 0.976 | S. cerevisiae deletion strains, locus YPR163C, strain tif3, hits give low values 0.989 | S. cerevisiae deletion strains, locus YPR167C, strain met16, hits give low values 0.991 | S. cerevisiae deletion strains, strain wtn01, hits give low values 1.01 | S. cerevisiae strains, strain wild type, hits give low values 1.01

From PubChem BioAssay AID1159580 (chemical genetic matrix, 2015)
